Only some compounds are listed: those with a hit (about 21% of all), similar ones and a draw of the others.
Cycloheximide cs: counter-screen for Shiga toxin inhibitors: cycloheximide protein synthesis inhibition; max response, %; cell reporter, cycloheximide protein synthesis inhibition counterscreen; 300,000 compounds, 12% hits; in the data active means max response mostly above about 13%, no sharp cut-off; inactive means mostly below about 14%; further: read at 38.3 µM for the half of the compounds with a filed dose; 0% is about no effect
Pf growth 48h: P. falciparum growth inhibition at 48 hours (one generation); P. falciparum luciferase growth in erythrocytes, 48 h; Potency, µM (series often up to 28.7 µM), for the others: at the highest dose activity change, negative = inhibition, actives largely listed as inhibitors; 310,000 compounds, 5.9% hits; further: potency means the concentration at half of the fitted maximal effect; on the % scale 0 is the no-effect control and ±100 the full control effect
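Cell-based growth assay: transgenic P. falciparum expressing firefly luciferase, cultured in red cells within RPMI 1640 containing 0.5% w/v Albumax, 24 mM bicarbonate and gentamycin. A drop in luciferase activity indicates inhibition.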
NS1 inh: blocks influenza NS1 protein function | AID 2326 | Potency, µM (titrated, usually from 46.1 µM), inactives show at the highest dose activity, positive = more growth | 270,000 compounds, 0.4% hits; calls by dose curve; further: potency means the concentration at half of the fitted maximal effect; actives are rising curves; nearly all actives have a fitted effect of over 50% in size
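Recovery from NS1-induced slow growth read by OD600 in budding yeast switched to galactose assay medium (pH 6.0, -URA) at 1:100 dilution. Compound 23 nl per well; the matching strain lacking NS1 serves as control.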
Shiga toxin inh: Shiga toxin inhibition | Vero cells, Shiga toxin protein synthesis inhibition reporter | inhibition, % at 38.7 µM | 290,000 compounds, 9.2% hits | AID 2315; in the data active means inhibition mostly above about 28%, no sharp cut-off; inactive means mostly below about 43%; further: 0% is about no effect
Pf growth 96h: inhibits malaria parasite growth, 96 h | P. falciparum luciferase reporter growth, 96 h | 320,000 compounds, 6.9% hits | Potency, µM (doses to about 28.7 µM), for inactives: at the top dose activity change, negative = inhibition, actives largely listed as inhibitors | AID 504834; further: potency means the concentration at half of the fitted maximal effect; on the % scale 0 is the no-effect control and ±100 the full control effect
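Cell-based qHTS: luciferase-tagged P. falciparum in erythrocytes (2% hematocrit, 0.05% parasitemia final) incubated with compounds for 96 hours, 37 C, 5% CO2; luciferase detection reagent then added and luminescence measured.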
* marks the source's active call; other numbers are inactive results; [ ] = another dose, or the depositor's remark. Unless noted, the call rests on the fitted dose curve; in most records, active means well fitted inhibition curve with a large enough effect; inconclusive means small, poorly fitted or top-dose-only effect, or another doubt; inactive means no such curve, though single readings can be large or run the other way.

`CC1CN(C(=O)c2ccccc2)c2ccccc2NC1=O` (configuration not stated) gave Cycloheximide cs -3, Pf growth 48h inconclusive, NS1 inh -1%, Shiga toxin inh -1 and Pf growth 96h inconclusive.
For CC(c1nnc(SCC(=O)Nc2cc([N+](=O)[O-])ccc2F)n1Cc1ccccc1)N(C)C (configuration not stated) the results were Cycloheximide cs -4, Pf growth 48h 8.3µM*, NS1 inh inconclusive, Shiga toxin inh -7 and Pf growth 96h 5.2µM*.
Screening CC(=O)NC(CC(=O)Nc1cc(Cl)ccc1-n1cncn1)c1ccccc1 (configuration not stated) returned Pf growth 48h -20% and Pf growth 96h 13%.
`CCOC(=O)C1CCCN(S(=O)(=O)c2cc(OCC(=O)NC3CCCCC3)c(C)cc2Cl)C1` (configuration not stated) gave Cycloheximide cs 16, NS1 inh 1%, Shiga toxin inh -14 and Pf growth 96h 0.47µM*.
`Cc1ccc(C(=O)COC(=O)c2ccccc2NC(=O)c2ccccc2)cc1[N+](=O)[O-]` gave Cycloheximide cs -1, Pf growth 48h 4%, NS1 inh 20%, Shiga toxin inh -2 and Pf growth 96h 101%.
`COc1cc(CN2CCCC(CO)(Cc3ccccc3)C2)ccc1O` (configuration not stated) gave Cycloheximide cs -1, Pf growth 48h 16%, NS1 inh inconclusive and Pf growth 96h 10µM*.
`CC(C)Sc1nc2sc(-c3ccccc3)cc2c(=O)n1N` gave Cycloheximide cs 1, Pf growth 48h -3%, NS1 inh 3%, Shiga toxin inh -4 and Pf growth 96h 69%.
COc1nnc(-c2ccc(N3CCOCC3)c(NC(=O)c3ccco3)c2)c2ccccc12 was read as Cycloheximide cs -2, Pf growth 48h 7.4µM*, NS1 inh -59%, Shiga toxin inh -6 and Pf growth 96h 13%.
CCOc1ccc(NC(=O)C2CC(=O)OC2c2ccccc2)cc1 (configuration not stated) was read as Cycloheximide cs 1, Pf growth 48h 24%, NS1 inh 2%, Shiga toxin inh -8 and Pf growth 96h -26%.
For O=C(NC(=S)Nc1cccnc1)c1cccs1 the results were Cycloheximide cs 20*, Pf growth 48h 23%, NS1 inh -2%, Shiga toxin inh 42* and Pf growth 96h inconclusive.
Screening CC(OC(=O)c1c[nH]c2ccccc12)C(=O)N1CCCC1 (configuration not stated) returned Pf growth 48h inconclusive and Pf growth 96h 8%.
O=C(NCCN1CCOCC1)c1cc(-c2ccccc2)on1 was read as Cycloheximide cs 22*, Pf growth 48h 59%, NS1 inh -10% and Shiga toxin inh 74*.
COc1ccc(CC(=O)Nc2cc(S(=O)(=O)N3CCCCC3)ccc2C)cc1OC was read as Cycloheximide cs -5, Pf growth 48h inconclusive, Shiga toxin inh -5 and Pf growth 96h -20%.
For O=C(NN1CCOCC1)c1cn(-c2ccccc2)nc1-c1cccs1 the results were Cycloheximide cs 5, Pf growth 48h 21%, NS1 inh -8%, Shiga toxin inh -6 and Pf growth 96h 32%.
For CC(OC(=O)C1=NN(c2ccccc2)C(=O)CC1)C(=O)NC1CCCCC1C (configuration not stated) the results were Pf growth 48h 4% and Pf growth 96h 18%.
`COc1ccc(-c2csc3ncn(CC(=O)N4CCOCC4)c(=O)c23)cc1` gave Cycloheximide cs -2, Pf growth 48h 0%, NS1 inh 5%, Shiga toxin inh -8 and Pf growth 96h 45%.
O=C(CC(=O)NC1CCCCC1)N/N=C/c1ccccc1[N+](=O)[O-] was read as Cycloheximide cs 29*, Pf growth 48h 130%, NS1 inh 9%, Shiga toxin inh 47* and Pf growth 96h inconclusive.
`O=C(Cc1ccccc1)n1nc(-c2ccco2)nc1SCc1ccccc1` gave Cycloheximide cs 28*, NS1 inh -72%, Shiga toxin inh 42 and Pf growth 96h 28%.
`Cc1ccc(-n2c3c(c(=O)[nH]c2=S)C(C(F)(F)F)(C(F)(F)F)NC(=O)N3)cc1` gave Cycloheximide cs -4, NS1 inh -3%, Shiga toxin inh -12 and Pf growth 96h 12%.
Screening CCCCOc1ccc(-c2ncc(N)cn2)cc1 returned Cycloheximide cs 53*, Pf growth 48h 147%, NS1 inh -1%, Shiga toxin inh 114* and Pf growth 96h 207%.
For CCc1nnc(NS(=O)(=O)c2ccc(N/C=C/C(=O)c3ccc(C)cc3)cc2)s1 the results were Cycloheximide cs 39*, Pf growth 48h 20%, NS1 inh 1%, Shiga toxin inh 93* and Pf growth 96h -11%.
Screening CCOC(=O)c1ccccc1NC(=S)N1CCCCC1 returned Cycloheximide cs 1, Pf growth 48h 0%, NS1 inh 0%, Shiga toxin inh 11 and Pf growth 96h 9.3µM*.
`COc1ccccc1CN(Cc1nc2ccccc2c(=O)[nH]1)S(=O)(=O)c1ccc2ccccc2c1` gave Cycloheximide cs 7, Pf growth 48h 5.9µM*, NS1 inh 10%, Shiga toxin inh 6 and Pf growth 96h -24%.
`COc1ccccc1OCC(=O)Nc1ccc(N2CCOCC2)cc1N1CCOCC1` gave Pf growth 48h 2% and Pf growth 96h inconclusive.
For O=C(Nc1ccncc1)c1ccccc1-c1ccccc1 the results were Cycloheximide cs -4, Pf growth 48h inconclusive, NS1 inh -2%, Shiga toxin inh -11 and Pf growth 96h -33%[1.15 µM].
O=[N+]([O-])c1cc(C(F)(F)F)ccc1N1CCN(S(=O)(=O)c2ccc3ccccc3c2)CC1 was read as Cycloheximide cs 2, Pf growth 48h inconclusive, NS1 inh 25%, Shiga toxin inh -5 and Pf growth 96h -33%.
Screening O=C(CCNS(=O)(=O)c1ccc(Br)s1)NCc1ccccc1 returned Cycloheximide cs 4, Pf growth 48h 18%, Shiga toxin inh -5 and Pf growth 96h 1%.
`CC(=O)N[C@@H](Cc1c[nH]c2ccccc12)C(=O)OCC(=O)Nc1ccc(S(=O)(=O)N(C)C)cc1` gave Cycloheximide cs -2, Pf growth 48h -7%, Shiga toxin inh 18 and Pf growth 96h 36%.
`CCOc1ccc(NC(=O)CNC(=O)c2ccc([N+](=O)[O-])cc2)cc1` gave Cycloheximide cs -1, Pf growth 48h 7%[5.75 µM], Shiga toxin inh 2 and Pf growth 96h inconclusive.
`Cc1ccc(N=Cc2c(O)c3ccccc3oc2=O)cc1F` gave Cycloheximide cs 4, Pf growth 48h 13%, NS1 inh 24%, Shiga toxin inh 7 and Pf growth 96h 5%.
For NC(=O)c1oc2ccccc2c1NC(=O)c1nc2ccccc2s1 the results were Cycloheximide cs 41*, Pf growth 48h 164%, NS1 inh -4%, Shiga toxin inh 99* and Pf growth 96h -72%.

From PubChem BioAssay
